Data: the supplement of paper PMC4466140

B1: unnamed (peptide)
chain: QGYPRQPQRPQRYHP

Target: AgAbp1
Assay: SPOT peptide array binding signal intensity (averaged, normalized) (arbitrary units (background-subtracted, floor 0; scale differs between SH3 domains)); higher = stronger binding of the SH3 domain to the peptide
In short: (§1)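 Detection of bound protein relied on anti-GST antibody, an HRP anti-mouse secondary and luminol, with imaging and quantification in Genespotter. The bound protein was GST-fused SH3 domains from four yeast species, incubated at 10 μg/ml overnight at 4°C in TBS-based blocking buffer on cellulose membranes carrying synthetic 15-mer peptides with cysteines replaced by serines. Binding signal is normalized, background-subtracted spot intensity averaged over replicates, in arbitrary units that differ between domains.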

Binder	SPOT peptide array binding signal intensity
B1	15.5

Target: AgBbc1
Assay: as above
In short: as §1

Binder	SPOT peptide array binding signal intensity
B1	187

Target: AgBem1-D1
Assay: as above
In short: as §1

Binder	SPOT peptide array binding signal intensity
B1	≤ 0

Target: AgBzz1-D1
Assay: as above
In short: as §1

Binder	SPOT peptide array binding signal intensity
B1	8

Target: AgBzz1-D2
Assay: as above
In short: as §1

Binder	SPOT peptide array binding signal intensity
B1	22.5

Target: AgCyk3
Assay: as above
In short: as §1

Binder	SPOT peptide array binding signal intensity
B1	≤ 0

Target: AgFus1
Assay: as above
In short: as §1

Binder	SPOT peptide array binding signal intensity
B1	≤ 0

Target: AgHof1
Assay: as above
In short: as §1

Binder	SPOT peptide array binding signal intensity
B1	0.5

Target: AgHse1
Assay: as above
In short: as §1

Binder	SPOT peptide array binding signal intensity
B1	17.5

Target: AgLsb1
Assay: as above
In short: as §1

Binder	SPOT peptide array binding signal intensity
B1	≤ 0

Target: AgLsb4
Assay: as above
In short: as §1

Binder	SPOT peptide array binding signal intensity
B1	47

Target: AgMyo5
Assay: as above
In short: as §1

Binder	SPOT peptide array binding signal intensity
B1	≤ 0

Target: AgNbp2
Assay: as above
In short: as §1

Binder	SPOT peptide array binding signal intensity
B1	≤ 0

Target: AgRvs167
Assay: as above
In short: as §1

Binder	SPOT peptide array binding signal intensity
B1	0.333

Target: AgSho1
Assay: as above
In short: as §1

Binder	SPOT peptide array binding signal intensity
B1	≤ 0

Target: AgSla1-D1-D2
Assay: as above
In short: as §1

Binder	SPOT peptide array binding signal intensity
B1	2

Target: AgSla1-D3
Assay: as above
In short: as §1

Binder	SPOT peptide array binding signal intensity
B1	≤ 0

Target: CaAbp1-D1
Assay: as above
In short: as §1

Binder	SPOT peptide array binding signal intensity
B1	25.5

Target: CaAbp1-D2
Assay: as above
In short: as §1

Binder	SPOT peptide array binding signal intensity
B1	11

Target: CaBbc1
Assay: as above
In short: as §1

Binder	SPOT peptide array binding signal intensity
B1	329

Target: CaBem1-D1
Assay: as above
In short: as §1

Binder	SPOT peptide array binding signal intensity
B1	15

Target: CaBzz1-D1
Assay: as above
In short: as §1

Binder	SPOT peptide array binding signal intensity
B1	144

Target: CaBzz1-D2
Assay: as above
In short: as §1

Binder	SPOT peptide array binding signal intensity
B1	32.5

Target: CaCyk3
Assay: as above
In short: as §1

Binder	SPOT peptide array binding signal intensity
B1	13

Target: CaFus1
Assay: as above
In short: as §1

Binder	SPOT peptide array binding signal intensity
B1	≤ 0

Target: CaHof1
Assay: as above
In short: as §1

Binder	SPOT peptide array binding signal intensity
B1	≤ 0

Target: CaHse1
Assay: as above
In short: as §1

Binder	SPOT peptide array binding signal intensity
B1	≤ 0

Target: CaLsb1
Assay: as above
In short: as §1

Binder	SPOT peptide array binding signal intensity
B1	≤ 0

Target: CaLsb4
Assay: as above
In short: as §1

Binder	SPOT peptide array binding signal intensity
B1	1180

Target: CaMyo5
Assay: as above
In short: as §1

Binder	SPOT peptide array binding signal intensity
B1	≤ 0

Target: CaNbp2
Assay: as above
In short: as §1

Binder	SPOT peptide array binding signal intensity
B1	≤ 0

Target: CaRvs167
Assay: as above
In short: as §1

Binder	SPOT peptide array binding signal intensity
B1	2.5

Target: CaRvs167-3
Assay: as above
In short: as §1

Binder	SPOT peptide array binding signal intensity
B1	≤ 0

Target: CaSho1
Assay: as above
In short: as §1

Binder	SPOT peptide array binding signal intensity
B1	12.5

Target: CaSla1-D1-D2
Assay: as above
In short: as §1

Binder	SPOT peptide array binding signal intensity
B1	≤ 0

Target: CaSla1-D3
Assay: as above
In short: as §1

Binder	SPOT peptide array binding signal intensity
B1	≤ 0

Target: ScAbp1
Assay: as above
In short: as §1

Binder	SPOT peptide array binding signal intensity
B1	10
